High-throughput results: PubChem BioAssay, University of Kansas High Throughput Screening Laboratory
mHTT CaM bind – mutant huntingtin-calmodulin interaction inhibitors – biochemical, AlphaScreen, primary screen; P42858; AlphaScreen His-mHTT/GST-CaM binding, luminescence; inhibition, % at 15 µM; actives 3.6% (n = 190,000); AID 1671202, 2021;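 further: 0% = both proteins with DMSO and 100% = one protein alone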
Pf apPOL inh – Pf-apPOL inhibitors, biochemical, fluorescence. Recombinant Pf-apPOL, molecular beacon fluorescence, 1.5 h. inhibition, % at 10 µM. actives 0.25% (n = 210,000). AID 1794808, 2022
The depositor's hits bear a star; i = inactive; x = no result shown. Compounds with a hit are over-represented: about 3.5% of the library has one in this group of screens. No stated cut-off is given here; in the data, active means inhibition above about 50%; inactive means the rest.

SMILES	mHTT CaM bind	Pf apPOL inh
CCCCCOc1ccc(NC(=O)CSc2cccc3cccnc23)cc1	83*	-2
CC1CCN(c2ccc(N3CCC(C(=O)NCc4ccccn4)CC3)nn2)CC1	71*	-6
CCOc1ccccc1NC(=O)c1cc2cc3ccc(C)cc3nc2o1	-3	7
COCCN1C(=O)C2(SCCN2C(=O)c2ccc(OC)cc2)c2ccccc21 (stereo not drawn)	22	-2
COc1ccc(Cl)cc1NC(=O)Nc1ccc2nc(C)cc(OC)c2c1	97*	85*
O=C(CCc1cc2ccccc2[nH]c1=O)N1CCOCC1	-12	-4
O=C(/C=C/c1cn(-c2ccccc2)nc1-c1cccnc1)c1ccco1	53*	6
Cc1c(C)n(CC(O)CNc2ccccc2)c2ccccc12 (stereo not drawn)	54*	-1
Fc1ccc(NCc2ccc3c(c2)OCO3)cc1F	-3	2
CNc1ccc(C(=O)N(Cc2ccccc2)c2ccccn2)cc1[N+](=O)[O-]	15	-2
COc1ccc(-c2[nH]n(-c3nc4ccccc4s3)c(=O)c2C=NCc2ccccn2)cc1	84*	-6
Cc1cc(NC(=O)c2noc3c2CCCCC3)nn1Cc1ccc(Cl)cc1	-8	-4
O=C(CSCc1ccccc1)NCCS(=O)(=O)N1CCN(c2ncccn2)CC1	-8	-6
CC(=O)Nc1ccc(C(=O)Nc2ccccc2C)cc1	6	-8
CCOc1ccc(Nc2nc(-c3ccccc3)cs2)cc1	9	-2
O=C1Nc2ccccc2/C1=C\c1c(Cl)cccc1Cl	49	2
O=C(COc1ncccn1)Nc1ccc(F)c(F)c1	-10	-5
Cc1cc(C=C2SC(=S)NC2=O)oc1C	x	3
COc1ccc(N2CCN(CC(O)COc3c(OC)cccc3OC)CC2)cc1 (stereo not drawn)	7	-6
COc1ccccc1C1CC(c2ccc(C)cc2C)=NN1C(=O)CN1CCOCC1 (stereo not drawn)	63*	-4
COc1ccc(C2CC(=O)C3=C(C2)Nc2ccccc2NC3c2cc(Cl)c(O)c(OC)c2)cc1 (stereo not drawn)	23	-17
CCc1ccc(NC(=O)CSc2nc3c(c(=O)n2-c2ccccc2)SCC3)cc1	15	2
COc1ccc(CCNC(=O)c2cnn3c(C)c(Cc4cc(C)ccc4C)c(C)nc23)cc1OC	53*	-6
Cc1c(NC(=O)COc2ccccc2)cccc1-c1nc2ncccc2o1	-1	-6
COc1cccc(CNc2ccc3c(c2)ncn3C)c1O	10	-7
SMILES	mHTT CaM bind	Pf apPOL inh
CCCCCCN1C[C@H](n2cc(COC(=O)c3ccccc3)nn2)[C@@H](O)C[C@@H]1c1ccc(OC)cc1	56*	-4
Nc1nc(-c2ccc(-c3ccccc3)cc2)cs1	45	0
COc1ccc(C2/C=C\CN(CC(C)C)[C@@H](Cc3ccccc3)C(=O)N2Cc2ccc(F)cc2)cc1 (stereo partly drawn)	-4	-3
CC(C)NC(=O)C1CCCN(c2cnn(Cc3ccccc3)c(=O)c2)C1 (stereo not drawn)	3	-4
COc1ccc(N2CCN(CC(O)COCC34CC5CC(CC(C5)C3)C4)CC2)cc1 (stereo not drawn)	70*	-7
CC(C)n1cnnc1C1CCN(C2CCCCC2)CC1	0	-1
NS(=O)(=O)c1cc(C(=O)N2CCc3ccccc32)c(Cl)cc1Cl	60*	-2
N#C/C(=C\c1ccccn1)c1ccc([N+](=O)[O-])cc1	-3	-4
O=C(CN1CCN(C(=O)c2cnccn2)CC1)c1cccs1	-12	0
Cc1[nH]c2ccccc2c1C(C[N+](=O)[O-])c1ccc(F)cc1 (stereo not drawn)	54*	-6
COc1ccc(C2N3CC4([N+](=O)[O-])CN2CC([N+](=O)[O-])(C3)C4(C)C)cc1OC (stereo not drawn)	0	0
S=C(NCc1ccc2[nH]c3c(c2c1)CCCC3)NC1CCCCC1	40	-3
NNc1nccc(Nc2ccccc2C(=O)O)n1	100*	-4
CC(=O)NC(=CC=Cc1ccccc1)C(=O)O	x	-9
Cc1csc(-n2nnc(C(=O)N3CCN(c4ccccn4)CC3)c2C)n1	4	-2
O=C(NC1CC(=O)N(C2CC2)C1)c1c(F)cccc1Cl (stereo not drawn)	-15	-3
O=C(c1ccccc1)N1CCCC(c2ccnc(-c3ccc(F)cc3)n2)C1 (stereo not drawn)	13	-4
CCN(CC)S(=O)(=O)c1ccc(-c2csc(=Nc3ccc(F)cc3)n2CCCO)cc1	51*	-2
CCOc1nc(OCC)nc(N2CCN(c3ccc(OC)cc3)CC2)n1	24	-10
Oc1ccc(Cl)cc1C1CC(c2ccc(Cl)cc2)=NC2(CCNCC2)N1 (stereo not drawn)	66*	-6
COCCNC(=O)Nc1nnc(SC)s1	-15	-4
Cc1c(C(=O)NCc2ccccc2)oc2ccc(S(=O)(=O)N3CCCC(C)C3)cc12 (stereo not drawn)	-3	0
Cc1ccc2c(c1)CCN1C(=O)CN(C(=O)c3cccc(C(F)(F)F)c3)CC21 (stereo not drawn)	-8	1
CCOC(=O)c1ccc(NC(=O)c2nc(C)n(C3CCN(C(C)=O)CC3)c2C)cc1	30	-5
COc1cc(C(=O)O/N=C2/C=C(C(C)C)C(=O)C=C2C)cc(OC)c1OC	i	-4
SMILES	mHTT CaM bind	Pf apPOL inh
O=C(c1cccc(Oc2cc(-c3ccccc3)ncn2)c1)N1CCCC1	70*	60*
CCCCC(CC)C(=O)Nc1nnc(CC(C)C)s1 (stereo not drawn)	-5	x
CC(C)NC(=O)c1sc2cc(F)ccc2c1Cl	-26	-5
O=C(O)c1cc2c3c(c1)C1C=CCC1C(c1ccc(F)cc1)N3CC1CC=CC21 (stereo not drawn)	96*	-2
COCCn1cc2c3c(cccc31)CN(C(=O)Nc1cc(OC)c(OC)c(OC)c1)CC2	20	-4
Cc1ccc(C)c(N2CCN(C(=O)C3CCN(c4cncnc4N(C)C)CC3)CC2)c1	60*	2
Cc1[nH]c2ccccc2c1SCCNC(=O)COc1ccc(Cl)cc1Cl	93*	-22
O=C(Nc1cc(-c2ccco2)nn1CCO)c1cnccn1	92*	-1
COc1ccc(C2CN(S(=O)(=O)c3ccc(C#N)cc3)CCN2C)cc1 (stereo not drawn)	17	5
CCN1CCN(CC(=O)N2N=C(c3ccc(C)c(C)c3)CC2c2cccn2C)CC1 (stereo not drawn)	99*	1
O=C1OC(c2cccc([N+](=O)[O-])c2)=N/C1=C\C(Cl)=C\c1ccccc1	25	3
O=C(C1CC1)N1CCc2sc(S(=O)(=O)NCc3ccc(Cl)cc3)cc2C1	5	-2
